# The list is not random: actives were taken first. Their share in the collection is about 1.4%.
# UHRF1 binding – UHRF1 methyl-DNA binding inhibition. UHRF1 binding to methylated oligo, TR-FRET. inhibition, % at 4.4 µM. AID 687016. actives 0.75% (n = 370,000); in the data active = inhibition above about 21%;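 note: UHRF1 SRA domain binding a hemimethylated CpG hairpin DNA probe; 0% = median of test compound wells and 100% = reference inhibitor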
# MBD2 inh – inhibitors of human MBD2 binding to methylated oligonucleotide | TR-FRET | inhibition, % at 4.4 µM | actives 0.31% (n = 370,000) | Q9UBB5; in the data active = inhibition above about 13%
# CASP6 VEID inh – blocks human caspase-6 cleavage activity. P55212. purified caspase-6, Z-VEID-R110 cleavage fluorescence. inhibition, % at 12.5 µM. actives 0.53% (n = 350,000). AID 686996;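 active = mean inhibition across replicates at least about 35%, with every replicate also reaching that limit, limit read from the data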;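 note: 0% = median of neutral control wells and 100% = no fluorescence left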
# Target sequence (P55212 24-179 limits assumed): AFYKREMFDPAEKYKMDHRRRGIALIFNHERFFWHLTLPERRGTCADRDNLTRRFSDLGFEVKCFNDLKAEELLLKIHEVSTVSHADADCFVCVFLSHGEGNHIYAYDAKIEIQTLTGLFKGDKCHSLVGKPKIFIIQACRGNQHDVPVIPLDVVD
# Target sequence (P55212 194-293 limits assumed): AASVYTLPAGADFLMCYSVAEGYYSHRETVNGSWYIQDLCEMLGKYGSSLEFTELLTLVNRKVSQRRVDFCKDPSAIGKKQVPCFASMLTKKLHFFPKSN
# LEDGF integ inh – blocks HIV-1 LEDGF/p75-dependent DNA integration; TR-FRET IN-LEDGF/p75 DNA integration, Eu/Cy5; inhibition, % at 3.7 µM; actives 0.64% (n = 370,000); AID 743269;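 active = inhibition above the screen-wide mean plus 3 SD, cut at about 13% in these data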;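 note: signal is the Cy5 over europium emission ratio at 671 and 618 nm; 0% = plate median of compound wells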
# The depositor's hits bear a star; nt = no result given.
SMILES,UHRF1 binding,MBD2 inh,CASP6 VEID inh,LEDGF integ inh
CCCc1nc2c3ccccc3ccn2c1Cc1ccc(C)cc1,17.7,2.3,-8.0,-1.7
COc1cc(/C=C2/SC(=S)N(CC(=O)O)C2=O)ccc1OC(=O)c1cccs1,-1.6,-3.3,4.9,1.7
O=C(C[C@@H]1CC[C@@H]2[C@H](COC[C@H](O)CN2Cc2ccccc2F)O1)NCc1ccccc1F,nt,nt,-0.1,nt
CCCNC(=O)[C@H]1[C@H](CO)[C@H]2Cn3c(ccc(-c4ccncc4)c3=O)[C@@H]1N2Cc1ccccc1F,nt,nt,-2.6,nt
CCc1sc(C(=O)NCCc2ccc(S(N)(=O)=O)cc2)cc1Br,21.1*,4.8,-2.0,2.9
CSc1ccc(/C=C(\C(=O)O)c2ccc(S(=O)(=O)N3CCCC3)s2)cc1,3.2,2.8,45.5*,2.4
C=C(NC(=O)C(=C)NC(=O)c1csc(C2=NC3c4csc(n4)C4NC(=O)c5csc(n5)C(C(C)(O)C(C)O)NC(=O)C5CSC(=N5)/C(=C/C)NC(=O)C(C(C)O)NC(=O)c5csc(n5)C3(CC2)NC(=O)C(C)NC(=O)C(=C)NC(=O)C(=C)NC(=O)C(C(C)C)NC2C=Cc3c(C(C)O)cc(nc3C2O)C(=O)OC4C)n1)C(N)=O (configuration not stated),-2.0,7.4,8.8,32.2*
COc1ccccc1Cc1c(-c2ccc(Cl)cc2)nc2ccc(C)cn12,20.7*,5.4,3.0,-0.5
O=C(CCCN=C1NS(=O)(=O)c2ccccc21)OCC(=O)c1ccccc1,-2.6,1.1,4.6,-1.1
C[C@H](CO)N1C[C@H](C)[C@H](CN(C)S(=O)(=O)c2cccs2)OCCCC[C@H](C)Oc2ccc(NS(=O)(=O)c3cccs3)cc2C1=O,nt,nt,0.9,nt
COc1ccc2c3c([nH]c2c1)[C@@H](CO)N(C(=O)NC(C)C)CC31CN(C(=O)c2cnccn2)C1,nt,nt,1.4,nt
Cc1ccc(Cc2c(-c3ccco3)nc3c(C)cc(Br)cn23)cc1,20.9*,1.4,22.6,0.1
CC(C)CCNCC(O)CON=C1c2ccccc2-c2ccccc21 (configuration not stated),24.7*,-1.8,-2.4,-9.8
CCN(CC)C(=O)c1cccc(-c2csc(C(O)c3ccccc3)n2)c1 (configuration not stated),22.0*,9.2,-0.2,0.0
Cc1ccc(S(=O)(=O)n2c(C)nc3ccccc32)cc1,-2.0,-1.0,40.7*,-5.9
COc1cc(NC(=O)C2CCCCC2)c(OC)cc1NC(=O)c1ccccc1,-3.6,-6.0,1.6,3.1
O=C(Nc1ccccc1F)N1C[C@@H]2[C@H](c3ccccc31)[C@H](CO)N2C(=O)Cc1ccccc1,nt,nt,-2.5,nt
O=C(C[C@H]1CC[C@@H]2[C@H](COC[C@@H](O)CN2Cc2cc(F)ccc2F)O1)NCc1ccccc1,nt,nt,-3.1,nt
COc1ccc(OC)c(N/C(=N/c2nc(C)cc(C)n2)NC(C)=O)c1,1.7,-1.2,52.7*,0.8
O=C1[C@H](c2ccccc2)[C@@H](c2ccccc2)N1c1ccncc1,22.4*,8.5,2.1,-0.9
C=CCn1cnc2c(c1=O)c1nc3ccccc3nc1n2/N=C/c1cc(OC)c(OC)c(OC)c1,1.7,-5.1,nt,1.1
O=C(CN1CCCCC1)Nc1scc2c1c(=O)oc1ccccc12,21.0*,4.9,-3.6,0.0
O=C(C[C@H]1CC[C@@H]2[C@H](COC[C@H](O)CN2Cc2ccccc2)O1)NCc1ccccc1Cl,nt,nt,-0.7,nt
CC(C)c1ccc(S(=O)(=O)N2CCN(CC(=O)c3ccc(O)c(O)c3)CC2)cc1,2.3,-5.1,57.4*,36.0*
CCOC(=O)c1nn(-c2ccc(OC)cc2)c(=O)c2c(N)scc12,3.7,-5.8,44.5*,2.9
SMILES,UHRF1 binding,MBD2 inh,CASP6 VEID inh,LEDGF integ inh
O=C(NCCn1cc(SCC(=O)N2CCOCC2)c2ccccc21)c1ccccc1,-1.9,-5.5,-0.9,0.8
CC(=O)N(C)C[C@H]1Oc2ncc(-c3cccc(C#N)c3)cc2C(=O)N([C@@H](C)CO)C[C@H]1C,nt,nt,0.3,nt
CCNC(=O)NC(=O)C(C)OC(=O)C(C)(C)Oc1ccc(Cl)cc1 (configuration not stated),25.9*,6.6,1.0,-1.7
O=C(COC(=O)c1ccc([N+](=O)[O-])s1)NCCc1ccccc1,nt,nt,99.2*,nt
Cc1ccccc1CN(C)C[C@H]1OCc2cnnn2CCCC(=O)N([C@H](C)CO)C[C@H]1C,nt,nt,0.2,nt
COC(=O)CCCn1cc(CN2CC(N3CCN(C)CC3)CS2(=O)=O)nn1 (configuration not stated),24.1*,8.1,-10.9,5.0
Cn1nc(C(F)(F)F)c(C#N)c1N1CCN(c2ccccc2)CC1,-0.6,1.9,-3.6,-0.5
CC(=O)NCCc1c[nH]c2ccc(OCc3ccccc3)cc12,7.3,2.7,4.5,-5.6
CC(=O)Nc1ccc(NC(=O)C(C)OC(=O)C2(c3ccc(F)cc3)CCCC2)cc1 (configuration not stated),-0.2,-3.0,-0.9,0.5
Cc1ccc(S(=O)(=O)NCC(=O)OCC(=O)Nc2ccc(C)c(S(=O)(=O)N3CCOCC3)c2)cc1,1.8,-3.8,2.7,5.9
O=C(c1ccc(CNS(=O)(=O)c2ccccc2)cc1)N1CCN(c2ccccn2)CC1,23.1*,13.1,nt,3.1
CCCCNCC(O)(c1ccc(Cl)cc1)c1ccc(Cl)cc1,57.1*,2.5,-3.8,-1.5
COc1ccc(C#Cc2ccc([C@@H]3[C@H](CO)N4C(=O)CN(C(=O)c5cccnc5)C[C@@H]34)cc2)cc1,nt,nt,0.4,nt
O=C(Nc1cccc(Cl)c1N1CCOCC1)c1ccco1,6.4,1.7,5.2,-5.8
C[C@H]1CN([C@@H](C)CO)C(=O)CCCn2nncc2CO[C@H]1CN(C)CC1CC1,nt,nt,0.9,nt
CSc1ccc(C2C(C#N)=C(N)Oc3c2ccc(=O)c2c(C)oc(C)c32)cc1 (configuration not stated),-3.5,-1.6,nt,-2.3
S=C(Nc1cccnc1)Nc1cccc2cnccc12,-1.8,3.3,44.0*,2.8
COc1ccc(CCNC(=O)CSc2cc(=O)[nH]c(N)n2)cc1OC,23.5*,8.0,nt,-0.8
COCCn1cnc2c(c1=O)c1nc3ccccc3nc1n2/N=C/c1cccc(OC)c1,24.4*,3.5,1.3,-4.1
Cc1cc(Br)cn2c(Cc3cccc(Cl)c3)c(-c3ccco3)nc12,14.7,3.1,16.8,4.6
COc1ccc(-c2cnc3c(c2)C(=O)N([C@H](C)CO)C[C@@H](C)[C@H](CN(C)C)O3)cc1,nt,nt,-1.2,nt
CCOC(=O)C(=O)Nc1nc(-c2ccccc2)c(-c2ccccc2)o1,1.2,-1.8,1.0,0.1
O=C(CCCCC(=O)NCc1cccs1)NCc1cccs1,22.7*,11.5,nt,3.4
CC(C)(C)c1ccc(OCCCN2CCCC2)cc1,24.4*,3.2,-28.8,-0.9
C[C@H]1CCCCO[C@@H](CN(C)S(=O)(=O)c2ccccc2)[C@@H](C)CN([C@@H](C)CO)C(=O)c2cc(NS(=O)(=O)c3ccc(F)cc3)ccc2O1,nt,nt,-0.5,nt
CC1(C)C(=O)Nc2ccccc2N1C(=O)COC(=O)c1ccc([N+](=O)[O-])o1,-5.7,0.6,47.2*,0.4
O=C(N[C@H]1CC[C@H](CCNS(=O)(=O)c2ccc(Cl)cc2)O[C@@H]1CO)c1cccc(F)c1,23.0*,11.7,-1.3,5.2
COc1ccc([N+](=O)[O-])cc1NC(=O)CS(=O)(=O)c1ccc(C)cc1,-1.4,-1.6,-1.1,1.0
Cc1c(NC(=O)/C(C#N)=C/c2ccc(-c3ccc(Cl)cc3)o2)c(=O)n(-c2ccccc2)n1C,21.7*,7.5,nt,0.0
O=C(Nc1ccc2[nH]ncc2c1)C1CCC1,-1.3,0.6,-0.3,-3.2
